Screening data as filed in PubChem.
Most compounds without a hit are left out; they make up all but 1.9% or so of the library.
CaV13 FRET inh: Disruptors of the CACNA1D IQ motif to Ca2+-dependent inactivation inhibitor domain association, primary screening, Förster resonance energy transfer in intact living …; HEK cells, CFP/YFP FRET ICDI-IQ, plate reader, 10 min; percent FRET-ratio fall versus neutral wells; AID 743397; 0.098% of 340,000 active; inhibition, % at 12.3 µM;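 active means mean replicate inhibition of at least 30% and at least 1% of replicates passing that level; inconclusive means only one of the two criteria is met; inactive means neither criterion is met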
NSD2 HMT inh: inhibitors of human histone methyltransferase NSD2; O96028; NSD2 peptide methylation, AlphaScreen, 120 min; inhibition, % at 12.5 µM; 0.54% of 310,000 active; AID 743445; in the data active means inhibition above about 50%
Pemphigus Ab inh: inhibitors of pemphigus antibody binding to human desmoglein-3 | DSG3-coupled beads, scFv-anti-DSG3-GFP binding, flow cytometry; active compounds read low | AID 588358 | 0.48% of 310,000 active | binding (percent of control), % at 10 µM;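 active means binding more than 3 SD below its plate's average and above zero; inconclusive means below that plate limit but binding exactly zero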;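 further: hits lower antibody fragment binding to DSG3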
Vif inh: blocks HIV Vif function | inhibition, % at 7.49 µM | HEK293T cells, Vif self-association by quenched fluorescence, imaging, 24 h | 0.35% of 340,000 active; in the data active means inhibition above about 50%, passing the limit was not always enough; inconclusive means no clear call, values can overlap the other calls; inactive means below about 31%
N-glyco inh: blocks N-linked glycosylation in D54 reporter cells; reporter increase, % at 12.5 µM; 0.23% of 360,000 active; D54 ERlucT glycosylation luciferase reporter, 24 h; percent of 100 nM tunicamycin response;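 active means mean luciferase reporter signal, scaled so untreated is 0 and the glycosylation-blocking control 100, at or above a set limit in every replicate; inconclusive means mean reaches the limit but not every replicate does; inactive means mean below the limit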;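 further: luciferase carries N-glycosylation sites so blocking glycosylation raises the light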
ATG4B inhibitor: inhibitors of human ATG4B cysteine protease | AID 504462 | inhibition, % at 8.33 µM | Q9Y4P1 | 0.51% of 340,000 active | ATG4B cleavage of LC3-PLA2, NBD-HPC fluorescence, 1 h; in the data active means inhibition above about 40%
Target sequence (Q9Y4P1 whole entry, looked up): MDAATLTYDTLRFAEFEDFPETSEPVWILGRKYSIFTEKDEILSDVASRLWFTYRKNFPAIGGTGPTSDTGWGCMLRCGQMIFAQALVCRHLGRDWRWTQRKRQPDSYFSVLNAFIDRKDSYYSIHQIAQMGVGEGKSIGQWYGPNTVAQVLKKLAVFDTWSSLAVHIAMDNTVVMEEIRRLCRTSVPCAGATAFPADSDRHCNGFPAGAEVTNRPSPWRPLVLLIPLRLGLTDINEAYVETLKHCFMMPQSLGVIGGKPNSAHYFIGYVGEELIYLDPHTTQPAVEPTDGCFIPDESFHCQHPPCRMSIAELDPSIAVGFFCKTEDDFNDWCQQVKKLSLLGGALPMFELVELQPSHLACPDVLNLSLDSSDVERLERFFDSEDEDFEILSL
Hits are given with their value.

How did C=CCSC(=C(C#N)C#N)c1cc2c([nH]1)CCCC2 do in these assays?
NSD2 HMT inh: inactive; Pemphigus Ab inh: inactive; Vif inh: inactive; N-glyco inh: 40.4; ATG4B inhibitor: inactive

Results for COc1ccc(CCNC(=O)CSc2cn(Cc3cccc(C)c3)c3ccccc23)cc1OC ?
CaV13 FRET inh: 49; Pemphigus Ab inh: inactive; Vif inh: inactive; N-glyco inh: inactive; ATG4B inhibitor: inactive

What do the screens show for `COc1cccc(C(=O)COc2ccc3c(C)cc(=O)oc3c2)c1`?
CaV13 FRET inh: inactive; NSD2 HMT inh: inactive; Pemphigus Ab inh: inactive; Vif inh: inactive; N-glyco inh: 38; ATG4B inhibitor: inactive

Results for Cn1cccc1/C=N\NC(=O)C1COc2ccccc2O1 (stereo not drawn) ?
CaV13 FRET inh: inactive; NSD2 HMT inh: inactive; Pemphigus Ab inh: inactive; Vif inh: inactive; N-glyco inh: inactive; ATG4B inhibitor: inactive

How did COc1ccccc1C(=O)COC(=O)c1ccccc1O do in these assays?
CaV13 FRET inh: inactive; NSD2 HMT inh: inactive; Pemphigus Ab inh: inactive; Vif inh: inactive; N-glyco inh: inactive; ATG4B inhibitor: inactive

What do the screens show for `Cc1cccc(C)c1OCc1nnc(SCC(=O)Nc2nccs2)n1-c1ccccc1`?
CaV13 FRET inh: inactive; NSD2 HMT inh: inactive; Pemphigus Ab inh: 34; Vif inh: inactive; N-glyco inh: inactive; ATG4B inhibitor: inactive

What do the screens show for `Cc1nnc(NC(=O)CSc2cn(Cc3ccccc3)c3ccccc23)s1`?
CaV13 FRET inh: inactive; Pemphigus Ab inh: -20; Vif inh: inactive; N-glyco inh: inactive; ATG4B inhibitor: inactive

Results for Cc1[nH]n(-c2ccccc2)c(=O)c1N=Nc1cccc(S(=O)(=O)N2CCOCC2)c1 ?
CaV13 FRET inh: inactive; NSD2 HMT inh: inactive; Pemphigus Ab inh: 64; N-glyco inh: inactive; ATG4B inhibitor: inactive

Results for CCC(=NCCc1ccc(OC)c(OC)c1)C1=C(O)CC(C)(C)CC1=O ?
CaV13 FRET inh: inactive; NSD2 HMT inh: inactive; Pemphigus Ab inh: inactive; Vif inh: inactive; N-glyco inh: inactive; ATG4B inhibitor: inactive

How did CCOc1cc(-c2cc(-c3ccccc3)nc(N)c2C#N)ccc1O do in these assays?
CaV13 FRET inh: inactive; NSD2 HMT inh: inactive; Pemphigus Ab inh: inactive; Vif inh: inactive; N-glyco inh: 37; ATG4B inhibitor: inactive

How did COc1ccc(NC(=O)CCS(=O)(=O)c2ccc3nc(C)sc3c2)cc1OC do in these assays?
CaV13 FRET inh: inactive; Pemphigus Ab inh: inactive; Vif inh: inactive; N-glyco inh: inactive; ATG4B inhibitor: inactive

Results for COc1ccccc1/C=N/NC(=O)c1cc2c(OC)c(OC)ccc2[nH]1 ?
CaV13 FRET inh: inactive; NSD2 HMT inh: inactive; Pemphigus Ab inh: inactive; Vif inh: inactive; N-glyco inh: 34; ATG4B inhibitor: inactive

What do the screens show for `Cc1cc2cc(CNC(=O)c3ccco3)ccc2n1C`?
CaV13 FRET inh: 55.7; Pemphigus Ab inh: inactive; Vif inh: inactive; N-glyco inh: inactive; ATG4B inhibitor: inactive

Results for COc1ccc(-c2c(-c3cc(OC)c(OC)c(OC)c3)noc2C)cn1 ?
Pemphigus Ab inh: inactive; Vif inh: inactive; N-glyco inh: 29.7; ATG4B inhibitor: inactive

Results for CCc1noc(C)c1C(=O)NNC(=O)c1ccc(N(CC)CC)cc1 ?
CaV13 FRET inh: inactive; NSD2 HMT inh: inactive; Vif inh: 60; N-glyco inh: inactive; ATG4B inhibitor: inactive

How did COC(=O)COc1ccc(-c2ccccc2)cc1C=O do in these assays?
CaV13 FRET inh: inactive; NSD2 HMT inh: inactive; Pemphigus Ab inh: inactive; Vif inh: inactive; N-glyco inh: inactive; ATG4B inhibitor: inactive

Results for O=C(NC(=S)N1CCN(c2nc(-c3ccccc3)cs2)CC1)c1cncc(Br)c1 ?
CaV13 FRET inh: active; NSD2 HMT inh: inactive; Pemphigus Ab inh: inactive; Vif inh: inactive; N-glyco inh: inactive; ATG4B inhibitor: inactive

How did CC1(C)Cc2ccccc2C(/C(=N\Nc2cccc(Cl)c2)C(N)=O)=N1 do in these assays?
CaV13 FRET inh: inactive; NSD2 HMT inh: inactive; Pemphigus Ab inh: 67.8; Vif inh: inactive; N-glyco inh: inactive; ATG4B inhibitor: inactive

What do the screens show for `CCOC(=O)c1ccc(-c2ccc(/C=N/NC(=O)c3cncc(Br)c3)o2)cc1`?
CaV13 FRET inh: inactive; NSD2 HMT inh: inactive; Pemphigus Ab inh: 75; Vif inh: 58; N-glyco inh: inactive; ATG4B inhibitor: inactive

Results for CCCC(C)c1nc(C(N)=O)c2[nH]c(=O)n(-c3ccc(OC)cc3OC)c2n1 (stereo not drawn) ?
NSD2 HMT inh: inactive; Pemphigus Ab inh: inactive; Vif inh: inactive; N-glyco inh: inactive; ATG4B inhibitor: inactive

Results for COc1ccc(OC)c(S(=O)(=O)NCC2CCN(C(=O)C(=O)c3cc4ccccc4o3)CC2)c1 ?
CaV13 FRET inh: inactive; NSD2 HMT inh: inactive

What do the screens show for `Cc1ccc(OCC(=O)NN=C2c3ccccc3-c3ccccc32)cc1`?
CaV13 FRET inh: inactive; NSD2 HMT inh: inactive; Pemphigus Ab inh: inactive; Vif inh: inactive; N-glyco inh: inactive; ATG4B inhibitor: inactive

How did CCc1nnc(NC(=O)c2ccc(S(=O)(=O)N(C)Cc3ccccc3)cc2)o1 do in these assays?
CaV13 FRET inh: inactive; NSD2 HMT inh: inactive; Pemphigus Ab inh: inactive; Vif inh: inactive; N-glyco inh: inactive; ATG4B inhibitor: inactive

What do the screens show for `c1nc(SSc2ncnc3nc[nH]c23)c2[nH]cnc2n1`?
CaV13 FRET inh: inactive; NSD2 HMT inh: inactive; Pemphigus Ab inh: 66; Vif inh: inactive; N-glyco inh: 106; ATG4B inhibitor: inactive

How did Cc1c(NC(=O)c2cc(-c3ccc(F)cc3)nc3ccccc23)c(=O)n(-c2ccccc2)n1C do in these assays?
CaV13 FRET inh: inactive; NSD2 HMT inh: inactive; Pemphigus Ab inh: 66.8; Vif inh: inactive; N-glyco inh: inactive; ATG4B inhibitor: inactive

Results for COc1ccc2[nH]c(C(=O)N(C)c3ccc(F)cc3F)cc2c1 ?
CaV13 FRET inh: inactive; NSD2 HMT inh: inactive; Pemphigus Ab inh: inactive; Vif inh: inactive; N-glyco inh: inactive; ATG4B inhibitor: inactive

How did CC(C)N1CCc2c(sc(NC(=O)c3cc4cc([N+](=O)[O-])ccc4s3)c2C(N)=O)C1 do in these assays?
CaV13 FRET inh: inactive; Pemphigus Ab inh: inactive; Vif inh: 79.7; N-glyco inh: inactive; ATG4B inhibitor: inactive

Results for Cc1cccn2c(=O)c3cc(C(=O)NCc4ccccc4)c(=N)n(CCCN4CCOCC4)c3nc12 ?
CaV13 FRET inh: inactive; Pemphigus Ab inh: inactive; Vif inh: inactive; N-glyco inh: inactive; ATG4B inhibitor: inactive

What do the screens show for `CCOC(=O)c1cnn(-c2ccccc2)c1NC(=O)c1ccccc1C`?
CaV13 FRET inh: inactive; Pemphigus Ab inh: inactive; Vif inh: 54; N-glyco inh: inactive; ATG4B inhibitor: inactive

What do the screens show for `COc1ccc(Br)cc1C=NNC(=O)c1ccncc1`?
NSD2 HMT inh: inactive
